Vaccinia pol inh = vaccinia E9 polymerase processive synthesis inhibition; in vitro processive DNA synthesis, absorbance read-out; hits give low values; 46,000 compounds, 0.94% hits; normalized absorbance, % (test concentration not listed); in the data active = normalized absorbance mostly below about 85%, no sharp cut-off; inactive = mostly above about 86%
Of the large screens only hits and unclear results are named; the others gave an inactive call. Many of the other results were omitted from the sample, so hits are more common in it than they were.

CCC(C)NC(=O)c1cc(C2CC2)on1 (stereo unspecified)	none
CCN(CC)S(=O)(=O)c1cc(C(=O)NC)ccc1Cl	none
COc1ccc(-n2ccnc2SCC(=O)Nc2nccs2)cc1	none
O=C1/C(=C/c2ccc(F)cc2)CS/C1=C\c1ccc(F)cc1	none
CCOC(=O)C1CCCN(C(=O)c2ccc(F)cc2)C1 (stereo unspecified)	none
Oc1ccccc1C=Nc1ccccc1O	none
COc1ccc(-c2cc(=O)c3cc(OC(=O)c4ccc(OC)c(OC)c4)ccc3o2)cc1	none
N#Cc1ccccc1N=Cc1cccc(O)c1O	Vaccinia pol inh 86
CC1CC(N(C(=O)C(C)C)c2ccccc2)c2ccccc2N1 (stereo unspecified)	none
Cn1ncc(NCCc2ccncc2)c(Cl)c1=O	none
COc1ccc(-c2cc3ccccn3c2C(=O)c2cccnc2)c(OC)c1	Vaccinia pol inh 44
CN(c1ccccc1C(=O)O)S(=O)(=O)c1ccc2c3c(cccc13)C(=O)N2	Vaccinia pol inh 50
Clc1ccc(N2Cc3ccccc3C2)cc1Cl	none
O=C(c1ccc(CSc2ncccn2)cc1)N1CCOCC1	none
Cc1cc(NS(=O)(=O)c2ccc(N=Cc3ccccc3O)cc2)no1	none
CC(C)(C)c1nccc(-c2nn(-c3ccc(F)cc3)ccc2=O)n1	none
C=C(C)Cn1c(CCCNC(=O)c2ccc(F)cc2)nc2ccccc21	none
CCSc1nnc(NC(=O)c2cccn(OCc3cccc(Cl)c3)c2=O)s1	none
CCS(=O)(=O)N1CCN=C1SCc1ccc(C)cc1	none
c1coc(-c2cn3ccc4ccccc4c3n2)c1	Vaccinia pol inh 84.2
CCc1ccc2oc(-c3ccc(OC)cc3)cc(=NCC(=O)O)c2c1	none
O=c1oc2ccccc2c(O)c1CN1CCCC1	none
COc1cc(Br)cc(C=Nc2ccccc2)c1O	none
Cc1nnc(SCC(=O)c2ccccc2)s1	none
Oc1ccc(Br)cc1C=NCC1CCCO1 (stereo unspecified)	Vaccinia pol inh 75
COc1ccc(-c2c(C)oc3cc(O)ccc3c2=O)cc1	none
Cc1ccc(C)n1-c1cccc(N)c1	none
COC(=O)C12CC3(C)CC(C)(C1)CC(C(=O)OC)(C3)C2	none
CO/N=C(/C(=O)NC1C(=O)N2C(C(=O)O)=C(COC(N)=O)CSC12)c1ccco1 (stereo unspecified)	none
c1ccc(CCn2c3ccccc3c3nc4ccccc4nc32)cc1	none
CC1(C)Cc2ccccc2/C(=C/C(=O)Nc2ccccc2)N1	Vaccinia pol inh 86
Cc1ccc(Nc2ccc(C)cc2)cc1	none
Cc1cc(N)c2ccccc2[n+]1CCCCCCCCCC[n+]1c(C)cc(N)c2ccccc21	Vaccinia pol inh 35
Cc1ccc(C(=O)N2CCc3ccccc32)cc1Br	none
O=C(NCc1cccs1)c1csc(Cc2c(Cl)cccc2Cl)n1	none
O=C1Nc2ccccc2/C1=C\c1cn(CC(=O)N2CCCC2)c2ccccc12	none
Nc1ccccc1C(=O)c1ccccc1C(=O)O	none
CN(C)c1ccc(/C=C2/S/C(=N/O)NC2=O)cc1	none
O=C(O)c1ccccc1SCC(=O)N1CCCC1	none
COc1ccc(-c2ccnc(SCc3ccc(Cl)cc3Cl)n2)cc1	none
CN(C)c1ccc(C(=NO)c2ccc(N(C)C)cc2)cc1	none
Cc1ccc(/C=C/C(=O)O)cc1	none
CN(C)c1ccc(C(=O)OCC(=O)NC2CC2)cc1	none
OC(CNCc1ccccc1)Cn1c2ccc(Cl)cc2c2cc(Cl)ccc21 (stereo unspecified)	none
CCOC(=O)c1[nH]c2ccccc2c1NC(=O)CC1CCCCC1	none
CC1CCN(C(=O)c2cc3c(s2)-c2ccc(Cl)cc2SC3)CC1	none
O=C(O)c1cccc(-c2ccc(/C=c3/sc4nc5ccccc5n4c3=O)o2)c1	none
Cc1ccc(C2=C/C(=C/c3ccc(-c4cccc(C(=O)O)c4)o3)C(=O)O2)cc1	none
Cc1ccc(NC(=O)c2ccc3ncsc3c2)cc1	none
Cc1c(C(=O)NCc2ccco2)cc(-c2ccccc2)n1CCSCc1c(F)cccc1Cl	none
CCOC(=O)c1cc(-c2ccnn2C(=O)c2ccccc2)on1	none
CCOC(=O)c1c(-c2ccccc2)csc1N	none
C=CCC(CC=C)(NS(=O)(=O)c1ccc(C)cc1)c1ccccc1	none
CC(=O)OCC(=O)[C@@]12OC3(CCCC3)O[C@@H]1CC1C3CCC4=CC(=O)C=C[C@]4(C)[C@@]3(F)[C@@H](O)C[C@@]12C (stereo partly specified)	none
O=C(c1ccc(Oc2ccccc2)cc1)c1coc2ccc(O)cc12	none
Cc1ccccc1COc1ccc2oc(-c3ccccc3)c(C(=O)O)c2c1	Vaccinia pol inh 87.1
Cc1ccccc1C=Nc1ccccc1C#N	none
Cc1nc2ccccc2c2oc(C(=O)NCCN3CCN(C)CC3)cc12	Vaccinia pol inh 62
Cc1ccc2cc3cc(C(=O)N4CCN(c5cc(Cl)ccc5C)CC4)oc3nc2c1	none
O=C(/C=C/c1ccco1)NCCC1=CCCCC1	none
CC(NC(=O)CSc1nc2ccc(N=Cc3ccccc3O)cc2s1)c1ccccc1 (stereo unspecified)	none
CCNc1nc(SCc2ccc(Cl)cc2)nc2sc3c(c12)CCN(C)C3	Vaccinia pol inh 53
COc1ccc2c(C)cc(SCC(=O)Nc3ccccc3)nc2c1	none
CC(=O)Nc1ccc(-n2c(C)ccc2C)c(C(=O)O)c1	Vaccinia pol inh 49
Clc1ccccc1CSc1cnc2ccccc2n1	none
CC(C)(C)NC(=O)N1CCN(c2cc(C(F)(F)F)ccn2)CC1	Vaccinia pol inh 78
Cc1c(C#N)c2ccccc2n1CC(=O)N1CCCCC1C (stereo unspecified)	none
Cc1ccc(CCNC(=O)c2coc3nc4ccccc4nc23)cc1	none
Cc1cccc(NC(=O)Cn2c(=O)n(-c3ccc(F)cc3)c(=O)c3sccc32)c1	none
CCOc1ccccc1NC(=O)c1c(Cl)nc2sccn12	none
N#Cc1c(N)n(CCc2ccccc2)c2nc3ccccc3nc12	none
C=C1C(C(=O)NCc2ccco2)C1C(=O)NCc1ccco1 (stereo unspecified)	Vaccinia pol inh 56
Nc1cccc(-c2nn(-c3ccccc3)cc2CCC(=O)O)c1	none
CCN(CC)CCOc1ccc2c(c1)C(=O)c1cc(OCCN(CC)CC)ccc1-2	Vaccinia pol inh 30
COc1ccc(Nc2cc(C(=O)N3CCc4ccccc4C3)c3ccccc3n2)c(OC)c1	none
C[n+]1c2cc(N)ccc2cc2ccc(N)cc21	Vaccinia pol inh 10
Cc1nnsc1C(=O)N1CCN(C2c3ccccc3-c3ccccc32)CC1	none
CCOC(=O)c1cc(C)nn1C(=O)c1c(F)cccc1Cl	none
CCOC(=O)c1cc(C)n(-c2ccc(C(=O)N3CCc4ccccc43)cc2)c1C	none
Cc1cccc(N(Cc2cc(=O)n3ccccc3n2)C2=NC3CS(=O)(=O)CC3S2)c1 (stereo unspecified)	none
CN1C(=O)/C(=C/c2ccccc2Cl)Sc2ccc(C(=O)O)cc21	Vaccinia pol inh 46
N=C(N)c1cccc(NC(=O)Nc2cccc(C(=N)N)c2)c1	Vaccinia pol inh 77.1
CCOC(=O)C1C(C)=C(c2ccc(Cl)cc2)OC(N)=C1C#N (stereo unspecified)	none
N#Cc1c(N)n(CCN)c2nc3ccccc3nc12	Vaccinia pol inh 85
COc1ccc(-c2cc(=NC(CC(C)C)C(=O)O)c3cc(C)ccc3o2)cc1 (stereo unspecified)	none
CS(=O)(=O)C1(S(C)(=O)=O)CCCCC1	none
COc1ccc(CSc2ncn[nH]2)cc1	none
Cc1ccc(NC(=O)CCN2C(=O)c3ccccc3Sc3ncccc32)c(C)c1	none
CC(C)C(=O)NC1=NC2C(N=CN2C2CC(O)C(CO)O2)C(=O)N1 (stereo unspecified)	none
COc1cc(Cl)c(C)cc1NC(=S)N(Cc1ccccc1C)CC1CCC(C(=O)O)CC1 (stereo unspecified)	none
CC(C)COC(=O)CNc1n[nH]c(=O)[nH]c1=O	none
O/C(=C\c1nc2ccccc2[nH]1)C(F)(F)F	none
COc1ccc(C(=O)NCc2nc3ccccc3n2CC(C)C)cc1OC	none
c1ccc2cc(CNCCc3ccc4c(c3)OCO4)ccc2c1	none
CCN(CC)CCOC(=O)C(c1ccccc1)c1ccccc1	none
S=c1[nH]c2ccccc2n1Cc1ccccc1	Vaccinia pol inh 78
CS(=O)(=N/C=C(\C#N)S(=O)(=O)c1ccc(C(F)(F)F)cn1)c1ccc(Cl)cc1 (stereo unspecified)	none
N#Cc1nc(-c2ccccc2)oc1NCCN1CCCCC1	none
O=C(O)CCN1CCn2c1nc1ccccc12	none
CC(=O)OCC1=C(C(=O)O)N2C(=O)[C@@H](NC(=O)CSc3ccncc3)[C@H]2SC1	Vaccinia pol inh 59.8

High-throughput results from PubChem.
